IL1B secr inh: inhibitors of inflammasome signaling (IL-1 beta secretion); THP-1 LPS/ATP IL-1B secretion, AlphaLISA, 16 h; stronger effect = lower value; activity change, % at 57.5 µM; actives 4.7% (n = 360,000); AID 743279; in the data active = activity change below about -50%; inconclusive = mostly about -30% to -49%
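THP-1 cells pretreated 1 hr with compounds (up to 57.5 uM final), then stimulated with LPS (250 ng/mL final) plus ATP (1.25 mM final); secreted IL-1B measured by AlphaLISA after 16 hr, decreased signal indicating inhibition.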
VP16 counter: counter-screen for ROR gamma inhibitors: Gal4-VP16 reporter; Potency, µM (top dose mostly 53.6 µM), inactives show at the top dose activity, negative = inhibition, usual class: inhibitors; AID 2546; Drosophila S2 Gal4-VP16 UAS-luciferase, luminescence, 20 h; actives 3.5% (n = 310,000);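 also: Gal4-VP16 expression switched on by copper sulfate through the metallothionein promoter; potency is read from the fitted curve at half-maximal effect; nearly all actives have a fitted effect of over 50% in size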
RORg inh: blocks mouse ROR gamma transcriptional activity; P51450; Drosophila S2 Gal4-RORgamma UAS-luciferase reporter, 20 h; Potency, µM (titrated, usually from 53.6 µM), for the others: top-dose activity change, negative = inhibition, most hits filed as inhibitors; actives 5.4% (n = 310,000); AID 2551; also: potency is read from the fitted curve at half-maximal effect; nearly all actives have a fitted effect of over 60% in size
Target sequence (P51450 whole entry, looked up, the tested form may be a part): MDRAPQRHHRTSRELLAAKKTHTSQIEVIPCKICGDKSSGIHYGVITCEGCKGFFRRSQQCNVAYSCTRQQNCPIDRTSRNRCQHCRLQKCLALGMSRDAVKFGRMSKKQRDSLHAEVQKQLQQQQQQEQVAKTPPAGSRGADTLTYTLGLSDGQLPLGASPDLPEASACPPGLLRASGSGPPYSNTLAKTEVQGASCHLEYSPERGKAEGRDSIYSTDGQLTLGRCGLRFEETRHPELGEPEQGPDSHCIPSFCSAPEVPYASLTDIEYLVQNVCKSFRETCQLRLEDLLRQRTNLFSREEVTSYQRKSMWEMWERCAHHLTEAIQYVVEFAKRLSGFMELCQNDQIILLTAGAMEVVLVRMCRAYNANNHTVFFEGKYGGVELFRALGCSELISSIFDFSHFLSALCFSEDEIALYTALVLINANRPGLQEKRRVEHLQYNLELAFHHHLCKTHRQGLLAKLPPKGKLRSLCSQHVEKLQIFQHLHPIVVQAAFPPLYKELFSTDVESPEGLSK
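Drosophila S2 cells stably expressing Gal4-DBD/mouse RORγ fusion under metallothionein promoter plus UAS-luciferase; compound 1 h, then 700 uM CuSO4 induction for 20 h at ambient temperature; inhibition read as reduced luminescence.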
LDHA inh: blocks human lactate dehydrogenase A | P00338 | purified LDHA, NADH/diaphorase-resazurin fluorescence; stronger effect = lower value | activity change, % (values are at about 110 or 230 µM) | actives 0.15% (n = 480,000); in the data active = activity change below about -30%; inconclusive = mostly about -25% to -30%;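 also: plate controls were DMSO wells for no effect and wells without enzyme for full effect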
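Human LDH5 (2 nM) was incubated with 0.06 mM NADH and 0.2 mM pyruvate for 5 min at room temperature in Tris pH 7.4. Remaining NADH was coupled through diaphorase/resazurin, and resorufin fluorescence was read at 0 and 20 min.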
DT40 TDP1 CPT: growth inhibition of DT40 Tdp1-/-;hTDP1 cells with camptothecin (screen for TDP1 inhibitors); chicken DT40 Tdp1-/-;hTDP1 cells + 20 nM CPT, ATP luminescence, 48 h; Potency, µM (series often up to 46.2 µM), inactives show at the highest dose activity change, negative = growth inhibition, usual class: inhibitors; actives 12% (n = 420,000); AID 686979; also: potency is read from the fitted curve at half-maximal effect; nearly all actives have a fitted effect of over 55% in size
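Chicken DT40 Tdp1-/- cells complemented with human TDP1, 400 cells/well, exposed to compounds plus 20 nM camptothecin for at least 48 h at 37 C; viability read as ATP content by CellTiter-Glo luminescence.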
TDP1 cell noCPT: qHTS for Inhibitors of human tyrosyl-DNA phosphodiesterase 1 (TDP1): qHTS in cells in absence of CPT. DT40 Tdp1-/- hTDP1 cells, no CPT, ATP luminescence, 48 h. Potency, µM (highest dose often 46.2 µM), for inactives: at the highest dose activity change, negative = growth inhibition, actives largely listed as inhibitors. actives 15% (n = 420,000); also: potency is read from the fitted curve at half-maximal effect; nearly all actives have a fitted effect of over 55% in size
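Luminescent ATP content (CellTiter-Glo) served as the growth readout. Knockout chicken DT40 cells expressing human TDP1 were exposed to compounds without camptothecin for a minimum 48 hr at 37 °C.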
* = called active by the depositor; ? = inconclusive; . = not tested or not shown; [ ] = remark or other dose. An excerpt weighted towards active compounds, which were near 18% of everything screened. Unless noted, calls follow the shape of the dose curve; as a rule, active = well fitted curve in the direction sought with a large enough effect; inconclusive = small, poorly fitted or top-dose-only effect, or another doubt; inactive = no such curve, though single readings can be large; an effect the other way counts as inactive or inconclusive. Unless noted, % is scaled to controls: 0 for no effect and ±100 for the full control effect.

SMILES	IL1B secr inh	VP16 counter	RORg inh	LDHA inh	DT40 TDP1 CPT	TDP1 cell noCPT
CC(C)(C)c1cc[n+](C2=C([O-])c3ccccc3C(=O)/C2=N\S(=O)(=O)c2cccs2)cc1	-87.8*	8.91µM*	11.2µM*	27.8	2.31µM*	4.61µM*
Cc1ccc(S(=O)(=O)Nc2ccc(O)c3cccnc23)cc1	74.4	?	10µM*	23.0	2.91µM*	6.51µM*
Cc1ccc(Cl)cc1N1CCN(C(=O)CCSCc2ccccc2F)CC1	.	.	.	3.4	?	23.1µM*
COc1ccc(-c2c(NC(=O)c3cccc([N+](=O)[O-])c3)oc3c(C)cccc3c2=O)cc1OC	.	.	.	3.7	.	.
CCOC(=O)c1c(C)oc2c(CC(=O)c3ccccc3)c(Cl)c(O)c(O)c12	-26.1	0.9%	-6.7%	7.4	?	?
CCc1c(C(=O)Nc2ncn(Cc3cccc(C)c3)n2)csc1C	-2.0	12.6µM*	3.98µM*	4.5	-29.1%	?
CS(=O)(=O)c1ccc(C(=O)Nc2ccc(S(=O)(=O)N3CCCCC3)cc2)cc1	2.6	.	.	-5.0	?	?
CC(=O)Nc1ccc(Nc2cc(C(C)C)nc3c(-c4ccccc4)c(C)nn23)cc1	-75.8*	?	?	4.8	?	?
CCOC(=O)Nc1cc2c(c(N)n1)N=C(c1ccccc1)CN2	4.6	.	.	-0.9	0.206µM*	0.0411µM*
O=C(Nc1cccc(-c2csc(Nc3ccc(Cl)cc3)n2)c1)c1cccc(C(F)(F)F)c1	?	-5.6%	?	-13.5	?	20.6µM*
CN1CCN(Cc2ccc(OCc3ccccc3)cc2)CC1	-13.3	-10.6%	-3.0%	0.3	-23.6%	-9.3%
Cc1ccc(-n2ncc(C(=O)NCCCN3CCc4ccccc4C3)c2C2CCN(C(=O)OC(C)(C)C)CC2)cc1C	.	.	.	-2.5	?	?
S=C(Nc1cccnc1)NC1CC2CCC1C2 (configuration not stated)	-5.1	-5.0%	-6.1%	-4.5	-7.9%	9.6%
O=C(COc1ccccc1Cl)N1CCN(c2ccc([N+](=O)[O-])c(N3CCCCC3)c2)CC1	?	-13.7%	47.8%	0.2	?	23.1µM*
O=C(O)c1ccnc2ccccc12	.	.	.	8.8	.	.
Cc1c(C(=O)NCCc2ccc(Cl)cc2)cccc1-n1cnc2cccnc21	.	.	.	2.2	14.6µM*	13µM*
Cc1ccc(C)c(C(O)c2ncc(-c3ccc4ccccc4c3)[nH]2)c1 (configuration not stated)	19.2	.	.	-14.7	18.4µM*	?
COc1cc(-c2nnc(-c3cccc4ccccc34)o2)cc(OC)c1OC	.	.	.	11.9	.	.
COc1ccc(OC)c(C2Nc3c(C)cc(C)cc3-c3cc(C)nn32)c1 (configuration not stated)	.	.	.	-5.1	16.4µM*	20.6µM*
COc1ccc(NS(=O)(=O)c2cc(C(=O)N3CCCCC3)cs2)cc1	.	.	.	-7.1	.	.
CCc1c(C2(O)CCCCC2)[nH]c2cnccc12	36.4	.	.	-6.8	?	18.4µM*
CC(=O)Nc1cccc(-c2nc3cc(C)ccc3o2)c1C	.	.	.	4.4	.	.
O=C(Nc1ccc(S(=O)(=O)N2CCCC2)cc1)Nc1ccc(F)cc1F	-13.1	.	.	-3.4	?	29.1µM*
O=C(NCCc1csc(-c2ccc(C(F)(F)F)cc2)n1)c1cccs1	-28.8	?	?	6.0	?	18.4µM*
C(=C\c1ccnc2ccccc12)/c1ccc(N2CCNCC2)cc1	.	.	.	.	?	14.1µM*
SMILES	IL1B secr inh	VP16 counter	RORg inh	LDHA inh	DT40 TDP1 CPT	TDP1 cell noCPT
Cc1cc(NC(=O)CSc2ncc(C(=O)Nc3ccc(F)cc3)c(=O)n2C)no1	.	.	.	-4.5	-9.9%	-13.4%
Cn1cnc2c1c(=O)n(Cc1ccc(Br)cc1)c(=O)n2C	.	.	.	-4.8	.	.
CC(=O)Nc1sccc1C#N	.	.	.	-3.4	.	.
Cc1onc(-c2c(Cl)cccc2Cl)c1C(=O)Nc1nccs1	27.4	?	10µM*	-4.5	?	?
C#CCN1CCC(C(=O)NC(c2ccccc2)C(F)(F)F)CC1 (configuration not stated)	.	.	.	0.2	.	.
COc1ccc(NC(=O)c2nc(-c3ccccc3)oc2C)cc1	.	.	.	-22.4	.	.
CC(C)c1ccc2occ(CC(=O)N(Cc3ccc(F)cc3)C3CCS(=O)(=O)C3)c2c1 (configuration not stated)	.	.	.	-1.1	18.4µM*	?
O=C(CSc1nnc2ccc(-c3ccco3)nn12)NC1CCCCC1	.	.	.	-3.8	.	.
COc1ccc(-c2csc(NC3OC(=O)c4c3ccc(OC)c4OC)n2)cc1OC (configuration not stated)	.	7.94µM*	3.55µM*	-4.4	9.2µM*	14.6µM*
COc1cc2c(cc1OC)CN(c1nc(CN3CCOCC3)nc3sc4c(c13)CCC(C)C4)CC2 (configuration not stated)	-67.7*	?	11.2µM*	3.4	11.6µM*	14.6µM*
Cc1ccccc1CN1CCC(CNC(=O)c2cccc3c2SCCC3=O)CC1	.	.	.	3.0	.	.
COc1ccc(-c2nc3ccccc3n3c(-c4ccc(OC)cc4)c4c(=O)n(C)c(=O)n(C)c4c23)cc1	.	.	.	-1.3	?	?
CCN(CC)c1ccc(/C=N/NC(=O)c2cnccn2)cc1	13.1	-4.0%	-18.5%	2.5	1.3µM*	1.64µM*
O=C(N/N=C/c1ccccn1)c1cc(-c2ccc3ccccc3c2)n[nH]1	33.8	15.8µM*	15.8µM*	-34.4*	?	?
Cc1c(-c2ccccc2)nc2ccccc2c1C(=O)Oc1ccc([N+](=O)[O-])cc1	-50.9*	-2.0%	17.8%	-2.1	8.2µM*	5.8µM*
CSc1cccc(NC(=O)Cc2cccc(F)c2)c1	.	.	.	4.0	.	.
Cc1cc(=S)cc(C)n1CCCn1ccnc1	9.3	-7.5%	-41.4%	1.1	0.3%	6.4%
O=S(=O)(/N=C(/c1ccccc1)N1CCCCCC1)c1ccccc1	-9.4	2.5%	-17.3%	1.8	-9.6%	-10.1%
